Experimental data from the antibiotic and cytotoxicity screens of Wong et al. (2023).
About 3,300 (8.5%) of roughly 39,000 compounds were called active. The list comes from a sample in which actives are over-represented; it also holds similar structures and randomly drawn compounds.

Each molecule was assayed on HepG2 (assay: cytotoxicity call (relative viability < 0.9)). Conditions: 10 µM.

Question: How did the cytotoxicity call turn out when `CCNC(=O)[C@@H]1CCCN1C(=O)[C@H](CCCN=C(N)N)NC(=O)[C@H](CC(C)C)NC(=O)[C@@H](Cc1c[nH]c2ccccc12)NC(=O)[C@H](Cc1ccc(O)cc1)NC(=O)[C@H](CO)NC(=O)[C@H](Cc1c[nH]c2ccccc12)NC(=O)[C@H](Cc1c[nH]cn1)NC(=O)[C@@H]1CCC(=O)N1` was run?
Answer: inactive

Question: For `C[C@@H]1CCCCO[C@H](CN(C)S(=O)(=O)c2ccc(Cl)cc2)[C@@H](C)CN([C@@H](C)CO)C(=O)c2cc(NC(=O)Nc3ccc4c(c3)OCO4)ccc2O1`, which cytotoxicity call is on record?
Answer: inactive

Question: With `C[C@H]1CN([C@@H](C)CO)S(=O)(=O)c2ccc(C#Cc3ccncc3)cc2O[C@@H]1CN(C)C(=O)Nc1ccc2c(c1)OCO2` as the molecule, how does the cytotoxicity call read?
Answer: active

Question: How did the cytotoxicity call turn out when `CO[C@H]1CN(C)C(=O)c2cc(NS(=O)(=O)c3ccccc3)ccc2OC[C@H](C)N(C(=O)NC(C)C)C[C@@H]1C` was run?
Answer: inactive

Question: How did the cytotoxicity call turn out when `CN(C)Cc1ccc(O)c(CN(C)C)n1` was run?
Answer: inactive

Question: `O=C(C[C@H]1CC[C@H]2[C@@H](COC[C@H](O)CN2C(=O)C2CC2)O1)NCc1ccncc1` was tested. Which cytotoxicity call did it give?
Answer: inactive

Question: How did the cytotoxicity call turn out when `C[C@H](CO)N1C[C@H](C)[C@@H](CN(C)S(=O)(=O)c2cn(C)cn2)Oc2c(NC(=O)Nc3ccc(F)cc3)cccc2C1=O` was run?
Answer: inactive

Question: How did the cytotoxicity call turn out when `Clc1ccc2nncn2n1` was run?
Answer: inactive

Question: `C[C@@H]1CN([C@H](C)CO)C(=O)Cc2cc(NS(=O)(=O)c3ccccc3)ccc2O[C@@H]1CN(C)Cc1ccc(Cl)c(Cl)c1` was tested. Which cytotoxicity call did it give?
Answer: active

Question: `C[C@@H]1CN([C@@H](C)CO)C(=O)c2cccc(NC(=O)Nc3ccc(C(F)(F)F)cc3)c2O[C@@H]1CN(C)C(=O)Nc1ccccc1` was tested. Which cytotoxicity call did it give?
Answer: inactive

Question: How did the cytotoxicity call turn out when `CN(C)C(=O)c1ccc(-c2cccc(-c3nc(C(=O)NC4CCCCC4)cc4c3[C@H](CCO)N([S@@](=O)C(C)(C)C)C4)c2)cc1` was run?
Answer: inactive

Question: `COc1ccc(S(=O)(=O)Nc2ccc3c(c2)CC(=O)N([C@H](C)CO)C[C@H](C)[C@H](CN(C)S(=O)(=O)c2ccc(OC)cc2)O3)cc1` was tested. Which cytotoxicity call did it give?
Answer: inactive

Question: For `C=CC[C@@H](CC(=O)N(CCO)Cc1ccccc1)C(=O)N[C@@H](COC(=O)[C@@H](CC=C)CC(=O)OC(C)(C)C)Cc1c[nH]c2ccccc12`, which cytotoxicity call is on record?
Answer: inactive

Question: For `O=C(Nc1cccc2cccnc12)[C@@H]1[C@H](c2ccc(Br)cc2)CC(=O)N1C(=O)OCc1ccccc1`, which cytotoxicity call is on record?
Answer: inactive

Question: With `C[C@H]1CN([C@@H](C)CO)C(=O)c2cc(NS(=O)(=O)c3ccc(Cl)cc3)ccc2O[C@@H]1CN(C)Cc1ccc(Cl)c(Cl)c1` as the molecule, how does the cytotoxicity call read?
Answer: active

Question: For `C[C@@H]1CN([C@@H](C)CO)C(=O)c2cc(NS(=O)(=O)c3ccc(Cl)cc3)ccc2O[C@@H](C)CCCCO[C@@H]1CN(C)Cc1ccc2c(c1)OCO2`, which cytotoxicity call is on record?
Answer: inactive

Question: `Cc1c(CN2CCC(Nc3ncnc4sc(CC(F)(F)F)cc34)CC2)ccc2c1cc(C#N)n2Cc1cn[nH]c1` was tested. Which cytotoxicity call did it give?
Answer: active

Question: Which cytotoxicity call does the source give for `COc1ccc(COC[C@@]23Oc4ccccc4[C@@H](NC(=O)N2C(=O)c2ccccc2)[C@H]3CO[Si](C)(C)C(C)(C)C)cc1` here?
Answer: inactive
